From PubChem BioAssay (NCI)
This is part of a sample that, as a whole, favours compounds with a hit. Of some 83,000 tested, about 20% had one in any assay.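 A percent growth of 40 corresponds to 60% growth inhibition; 0 means no net growth; -100 means all cells died. Active threshold: below 10.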 Unmarked numbers belong to inactive results. Calls of active or inactive are those of the source.

Tests used:
Experiment in all cases: NCI-60 one-dose screen, 48 h (100 = growth as untreated, 0 = no growth, -100 = all killed)
Details in all cases: 10 µM unless noted
[1] = system: HCT-15 colon
[2] = system: SNB-75 CNS
[3] = system: SNB-19 CNS
[4] = system: U251 CNS
[5] = system: PC-3 prostate
[6] = system: SK-MEL-5 melanoma
[7] = system: UACC-62 melanoma
[8] = system: LOX IMVI melanoma
[9] = system: SK-MEL-28 melanoma
[10] = system: SK-MEL-2 melanoma
[11] = system: EKVX NSCLC
[12] = system: SN12C renal
[13] = system: UO-31 renal
[14] = system: TK-10 renal
[15] = system: ACHN renal
[16] = system: A498 renal
[17] = system: CCRF-CEM leukemia
[18] = system: MOLT-4 leukemia
[19] = system: CAKI-1 renal

Compound | growth [1] | growth [2] | growth [3] | growth [4] | growth [5] | growth [6] | growth [7] | growth [8] | growth [9] | growth [10] | growth [11] | growth [12] | growth [13] | growth [14] | growth [15] | growth [16] | growth [17] | growth [18] | growth [19]
COc1ccc2c(c1)OC13Oc4cc(OC)ccc4C=C1CCCC3=C2 | 12.8% | 74.6% | 54.7% | 35% | 23.6% | 40.3% | 14.8% | -32.1% (active) | 63% | 15.7% | 39.7% | 44.1% | 36.3% | 47% | 25.3% | 69.8% | 5.97% (active) | -3.56% (active) | 
COc1ccc(/C=C(/c2ccccc2)[N+](=O)[O-])cc1 | -35% (active) | -85.5% (active) | -19% (active) | -95.4% (active) |  | -91.5% (active) | -17.6% (active) | -89.6% (active) | -17.7% (active) | -49.7% (active) | -29.6% (active) | -38.4% (active) | -100% (active) | -83.2% (active) | -97.4% (active) | 10% |  | -15.5% (active) | -88.3% (active)
Cc1[nH]n(C(=O)c2ccncc2)c(=O)c1N=Nc1ccc(F)c(Cl)c1 | 111% | 92.4% | 99.1% | 112% | 116% | 107% | 106% | 111% | 107% | 114% | 87.8% | 102% | 86.7% | 134% | 110% | 102% | 19.7% | 11.6% | 63.4%
COc1ccc(C(=O)c2cc3c(N)c(C(=O)Nc4cccc(Br)c4C)sc3nc2C)cc1 | 14.2% | -16.9% (active) | 43% | 10.7% | 21% | -36.2% (active) | 38% | 19% | 62.1% | 17.6% | 38.3% | 19.2% | 21% | 54.3% | 24% | -13.2% (active) | 9.3% (active) | 10.2% | 15.2%
CN(C)C(=O)OCc1nc2c(N3CCOCC3)nc(-c3ccccc3)nc2n1C | -38.6% (active) | -87.2% (active) | 13.9% | -57.2% (active) | -65.2% (active) | -95.7% (active) | -92% (active) | -84.7% (active) | -95.4% (active) | -73.5% (active) | -56.8% (active) | -90.7% (active) | -100% (active) | -77.7% (active) | -99.8% (active) | -32.3% (active) | -12% (active) | -3.34% (active) | -91.7% (active)
COc1ccc(C2CC(c3cccc(Nc4ccncc4)c3)=NN2c2cc(Cl)cc(Cl)c2)cc1 (stereo not given) | -67.5% (active) | 65.9% | 91% | -34.4% (active) |  | 67.5% | 99.6% | -52.7% (active) | -49.3% (active) |  | 81.9% | 70.8% | 53.7% | 63.2% | 51.7% | 95.7% |  | -2.82% (active) | 33.3%
CN(Cc1ccccc1)c1nc(Cl)c(C2CC(c3ccc(Cl)cc3)=Cc3[nH][nH]c(=O)c32)s1 (stereo not given) | 90.1% | 88.1% | 104% | 93.4% | 79.7% | 88.2% | 89% | 79.9% | 103% | 99.7% | 99.6% | 89.4% | 69.2% | 99.1% | 93.5% | 111% | 106% | 96.3% | 86.2%
O=C(CN1CCOCC1)Nc1ccc2ncnc(Nc3ccc(OCc4cccc(F)c4)c(Cl)c3)c2c1 | 60% | 69.1% | 72.2% | 77.1% | 51.9% | 61.5% | 84.8% | 72.9% | 77% | 88.1% | 25.1% | 48.1% | 30.7% | 37.8% | 24.5% | 28% | 66.7% | 47.9% | 45.8%
C[C@H]1[C@H](C)CC[C@]2(CO)CC[C@]3(C)C(=CC[C@@H]4[C@@]5(C)CCCNC(C)(C)[C@@H]5CC[C@]43C)[C@H]12 | 6.84% (active) | 9.21% (active) | -64.9% (active) | -83.3% (active) | -43.2% (active) |  | -72.3% (active) | -94.9% (active) | -84.9% (active) | 13.1% | 19.4% | -1.54% (active) | 12.5% | 23% | -66.3% (active) |  | -34.7% (active) | -45.6% (active) | 16.4%
COc1ccc(OC)c(/C=C/[C@H]2O[C@@H](C)[C@H](O)[C@@H]2O)c1 | 103% | 90.2% | 99.4% | 94% | 106% | 103% | 100% | 99.8% | 102% | 91.2% | 107% | 106% | 91.5% | 95.7% | 106% |  | 98.3% | 93.2% | 96.9%
Clc1ccc(C2CC(c3cccc(Nc4ccncc4)c3)=NN2c2ccc(Cl)cc2)cc1 (stereo not given) | -71.6% (active) | 70.7% | 67.8% | -49.7% (active) | 17% | 33.8% | 98% | -97.2% (active) | -92.3% (active) | 85.8% | 72.3% | 39.6% | 4.62% (active) | 50.5% | -66.6% (active) | 72.1% | 2.88% (active) | -5.2% (active) | -59.6% (active)
CC(=O)c1c[nH]c2ccc(-c3ccnc(Nc4ccc(NC(=O)C5CCCC5)c(CN5CCOCC5)c4)n3)cc12 | -21.9% (active) | -81.4% (active) | -6.49% (active) | 10.7% | 2.51% (active) | -74.6% (active) | -90.1% (active) | -54.2% (active) | -62.4% (active) | -54.3% (active) |  | -8.98% (active) | 2.12% (active) | 0.0909% (active) | -5.66% (active) | -85.1% (active) | -11.5% (active) | -16.2% (active) | 0.231% (active)
COc1ccc(C2CC(c3cccc(Nc4ccncc4)c3)=NN2c2ccc(Cl)cc2)cc1 (stereo not given) | -53.3% (active) | 54.9% | 90.4% | -40% (active) | 30.9% |  | 97% | -80.5% (active) | -80.7% (active) | 80.4% | 83.8% | 63.7% | 47.6% | 59.1% | 46.7% | 70.1% | 4.44% (active) | -7.16% (active) | 24.5%
COc1cc(C(=O)c2cnc(-c3ccc4cc[nH]c4c3)[nH]2)cc(OC)c1OC | 6.36% (active) | 9.22% (active) | 23.1% | 10% |  | -63% (active) | 29.4% | 8.42% (active) | 55.9% | 35.8% | 28.2% | 20.5% | 11.4% | 33.3% | 15.5% |  | 5.89% (active) | 7.06% (active) | 8.22% (active)
C[C@@H]1CN(Cc2ccc(/C=C/c3n[nH]c4ccc5nc(-c6cn[nH]c6C(F)(F)F)c6c(c5c34)CCCC6)cc2)C[C@H](C)O1 | 7.35% (active) | -4.9% (active) | 57.1% | 46.1% | 22.7% |  | 44.3% | 8.23% (active) | 40.6% | 57.6% |  | 12.6% | 4.93% (active) | 32.5% | 10.8% | 3.16% (active) | 15.4% | 12.6% | 1.97% (active)
O=C1Nc2c(ccc(Cl)c2Cl)/C1=C/c1ccc([N+](=O)[O-])cc1 | 89.4% | 95.9% | 81.3% | 92.3% | 95.3% | 99.6% | 102% | 89.5% | 111% | 99.1% | 84.3% | 126% | 79.7% | 103% | 87.8% | 99.4% | 2.94% (active) | 96.3% | 59.6%
CC(C)NC(=O)N1C(=O)CCC1NNC(=O)c1ccc([N+](=O)[O-])cc1 (stereo not given) | 107% | 102% | 107% | 109% | 107% | 105% | 98.1% | 93.9% | 98.4% | 93.1% | 110% | 102% | 92% | 101% | 106% |  | 104% | 98.7% | 100%
COc1cc(OC)cc(C2C3=C(COC3=O)Nc3cc(OC)ccc32)c1 (stereo not given) | 11.3% | 40.7% | 36.2% | 16.2% | 29.3% | -24.3% (active) | 36% | 25.8% | 63.5% | 1.66% (active) | 53.7% | 25.2% | 46.8% | 65.7% | 28.1% | 1.93% (active) | 19.9% | 17.6% | 
